The list is not random: actives were taken first. Their share in the collection is about 11%.
HP1b chromo inh: blocks HP1-beta chromodomain binding to methylated histone tails; P83916; AlphaScreen HP1-beta / biotin-H3K9me3 peptide binding; Potency, µM (top dose mostly 114 µM), for inactives: at the highest dose activity change, negative = inhibition, actives largely listed as inhibitors; actives 0.56% (n = 390,000); AID 540317; note: nearly all actives have a fitted effect of over 70% in size
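HP1-beta protein (50 nM final) preincubated 30 min at room temperature with biotinylated H3(1-18)K9me3 peptide (50 nM) in PBS pH 7.4, 0.01% Tween-20, then compound added for 30 min. AlphaScreen streptavidin donor/nickel chelate acceptor beads (10 ug/mL final), 30 min dark, luminescence read.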
BAZ2B inh: blocks human BAZ2B; Q9UIF8; AlphaScreen BAZ2B-H3K14Ac peptide displacement; Potency, µM (top dose mostly 114 µM), inactives show top-dose activity change, negative = inhibition, most hits filed as inhibitors; actives 4.4% (n = 360,000); AID 504333; note: % is set by controls: 0 for no effect and ±100 for the full control effect; nearly all actives have a fitted effect of over 60% in size
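Multi-concentration screen (max 110 uM) measuring displacement of acetylated histone H3 peptide from BAZ2B by AlphaScreen, using 50 nM protein, 50 nM peptide and 10 ug/mL streptavidin donor plus Ni-chelate acceptor beads.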
L3MBTL1 block: inhibitors of human L3MBTL1; Q9Y468; AlphaScreen L3MBTL1–H3K9me1 peptide binding; Potency, µM (titrated, usually from 57.1 µM), for the others: at the highest dose activity, negative = inhibition, hits mostly inhibitors; actives 0.66% (n = 230,000); AID 485360; note: % is set by controls: 0 for no effect and ±100 for the full control effect; nearly all actives have a fitted effect of over 60% in size
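Read-out is AlphaScreen signal from streptavidin donor and nickel chelate acceptor beads (10 ug/mL final each) bridging L3MBTL1 (50 nM) and biotinylated K9-monomethylated H3(1-15) peptide (75 nM), after 30 min compound exposure at room temperature.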
JMJD2A Tudor: JMJD2A Tudor domain (human) inhibition; AlphaScreen JMJD2A-Tudor / H3K4me3 peptide binding; Potency, µM (doses to about 114 µM), for inactives: at the highest dose activity change, negative = inhibition, actives largely listed as inhibitors; actives 4.4% (n = 390,000); note: % is set by controls: 0 for no effect and ±100 for the full control effect; nearly all actives have a fitted effect of over 50% in size
G9a inh: inhibitors of human histone lysine methyltransferase G9a; Q96KQ7; actives 8.8% (n = 350,000); AID 504332; G9a H3K9 monomethylation, AlphaScreen, 2 h; Potency, µM (top dose mostly 102 µM), inactives show at the top dose activity, negative = inhibition, most hits filed as inhibitors; note: % is set by controls: 0 for no effect and ±100 for the full control effect; nearly all actives have a fitted effect of over 75% in size
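Using a bead-based AlphaScreen, monomethylated H3K9 product from 2 h room-temperature reactions (G9a 20 nM, peptide 500 nM, SAM 20 uM) was detected with 0.5 ug/mL rabbit anti-H3K9me1 antibody.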
* hit, by the source's call; ? = inconclusive; . = no result given; ! = a repeat was not active; [ ] = remark or other dose. Calls come from the whole dose curve; as a rule, active = well fitted inhibition curve with a large enough effect; inconclusive = small, poorly fitted or top-dose-only effect; inactive = no such curve, though single readings can be large or run the other way. Potency is the fitted concentration of half-maximal effect.

SMILES | HP1b chromo inh | BAZ2B inh | L3MBTL1 block | JMJD2A Tudor | G9a inh
Cc1ccc2c(Cl)cc(Cl)c(O)c2n1 | 2.6% | . | . | -5.5% | .
CCN=C1NN=C(c2cc(C)n(Cc3ccco3)c2C)CS1 | -13.1% | -38.7% | -9.8% | ? | -14.4%[59 µM]
Cc1oc(-c2ccc(C(=O)NCc3ccccc3F)cc2)nc1COc1ccccc1 | 19.3% | -20.4% | . | 6.6% | -4.6%[59 µM]
COc1ccc(NC(=O)N2CCN(S(=O)(=O)c3ccc4c(ccn4C)c3)CC2)cc1OC | 22.7%[57 µM] | -22.5% | . | ? | -18.6%[59 µM]
COc1ccc(N2CCN(C(=O)CSc3nnc4n3C(C)(C)Cc3ccccc3-4)CC2)cc1 | -1.8% | ? | -0.5% | -32.1% | ?
c1coc(Cn2c(SCc3nc4ccccc4[nH]3)nnc2-c2cnccn2)c1 | 38.9% | -8.5% | -5.2% | ? | 31.6µM*
Cn1ccnc1C(=O)c1cccc([N+](=O)[O-])c1 | 36.8% | 6.8% | 5.5% | -0.7% | -6.1%
CC(=O)c1ccc(N=c2scc(C)n2C(C)C)cc1 | -17.3% | ? | . | ? | 44.7µM*
CCN(C(=O)c1cc2c(=O)oc3ccccc3c2s1)c1ccc(C)c(C)c1 | 30.6% | -7.1% | . | -4.8% | 6.6%[59 µM]
CN1CCN(C(=S)NC(=O)/C=C/c2ccccc2)CC1 | 21.7% | 5.2% | . | -15.3% | 50.1µM*
Cc1ccnc2nc(C(=O)Nc3nnc(-c4ccc(Cl)cc4)o3)nn12 | 29.4% | ? | . | 17.8µM* | ?
NNc1ccccc1C(F)(F)F | ? | 50.1µM* | ? | 31.6µM* | 2.82µM*
Cc1nc(-c2ccccc2)cs1 | 19.7% | 2.3% | . | -5.2% | 1.4%
Cc1ccc(-n2cc(CN(C)Cc3nccn3C)c(-c3ccc(F)cc3)n2)cc1 | ? | 20µM* | -9.0% | 44.7µM* | .
CCC(=O)OC1(C)C(=O)C=C2C=C(c3ccsc3)OC=C2C1=O (centres undefined) | ? | 50.1µM* | . | 28.2µM* | ?
COc1cccc(CN(C)CC(O)COc2cc(Cl)ccc2Cl)c1 (centres undefined) | ? | 56.2µM* | . | 6.31µM* | -16.9%
N#CN1CCC(NC(=O)c2cccc(C(F)(F)F)c2)CC1 | . | . | . | -8.2% | .
Cc1c(P(=S)(c2ccccc2)c2ccccc2)[n+]2ccccc2n1Cc1ccccc1 | . | . | . | -17.7% | .
CCCC(=O)Nc1cc(C)c(NC(=O)c2ccccn2)cn1 | 36.7% | 50.1µM* | -0.5% | ? | 7.94µM*
Cc1onc(-c2c(Cl)cccc2Cl)c1NC(=O)NNc1ccccc1 | 62.7% | -15.0% | 4.5% | -15.9% | 39.8µM*
Cc1cc(/C=N/n2cnnc2)c(C)n1-c1ccc(Cl)cc1 | -8.6% | -38.9% | -13.3% | -29.8% | 14.1µM*
COc1ccc(Cl)cc1NC(=O)CSc1cn(CC(=O)N2CCCCC2)c2ccccc12 | 8.1% | -14.0% | . | -24.2% | ?
COC(=O)NCC(c1cccnc1)N1CCOCC1 (centres undefined) | 54.9% | -1.8% | -1.6% | 2.1% | ?
COc1cccc(OC)c1C(=O)N1CCN(Cc2ccc3c(c2)OCO3)CC1 | 44.7µM* | 50.1µM* | 2.2% | 5.01µM* | 14.1µM*
O=C(CSc1nc(Cc2ccccc2)nc2ccccc12)c1ccc2c(c1)OCCO2 | 16.1% | -0.7% | -5.1% | 5.0% | ?
SMILES | HP1b chromo inh | BAZ2B inh | L3MBTL1 block | JMJD2A Tudor | G9a inh
CCOC(=O)N1CCC(NC(=O)c2cnn(-c3cccc(F)c3)c2-n2cccc2)CC1 | 20.3% | -5.6% | . | -14.9% | -1.8%[59 µM]
Cc1cc(C)c(C(=O)COc2cccnc2[N+](=O)[O-])cc1C | 2.7% | 50.1µM* | . | 56.2µM* | 7.08µM*
FC(F)(F)c1cc(C(F)(F)F)c2ccc(N/N=C/c3ccccc3)nc2n1 | 41.3% | 3.2% | -2.7% | -10.8% | -7.9%[59 µM]
COc1ccc(-n2c(=O)cnc3cnc(Oc4cccc(Cl)c4)nc32)cc1 | . | . | . | . | 0.4%[12.7 µM]
COc1ccc(-c2cc(=O)[nH]c(=S)[nH]2)cc1 | 36.9% | -35.8% | 2.9% | -12.6% | 50.1µM*
CC1=C(C(=O)Nc2ccccc2)C(c2ccncc2)n2nc(SCc3ccccc3Cl)nc2N1 (centres undefined) | 36.2% | 6.3% | . | -13.7% | 7.9%[59 µM]
CCOC(=O)c1ccc(N=c2sc(C(=O)OC)cc(=O)n2Cc2ccco2)cc1 | 3.0% | ? | -8.6% | ? | 39.8µM*
O=S(=O)(c1ccccc1)C(/C=N\O)/C=C/c1ccccc1 (centres undefined) | -1.4% | -15.2% | 17.9% | ? | 7.94µM*
O=C(N/N=C/c1c[nH]c2ccccc12)c1cccc(Cl)c1 | 20.9% | -5.7% | . | -33.2% | -4.6%
Cn1c(N)c(N=O)c(=O)n(C)c1=O | 32.9% | -15.3% | -7.7% | -11.0% | 50.1µM*
Cc1cccc(C(=O)N2CCc3cc(CNC(=O)c4ccnn4C)ccc32)c1 | 22.5% | -2.6% | . | -15.3% | -0.7%[59 µM]
CC1=C(C(=O)Nc2ccccc2)C(c2ccncc2)n2nc(SCc3ccccc3)nc2N1 (centres undefined) | 23.4% | ? | . | -9.9% | -4.3%[59 µM]
Cc1oc2c(c1C(=O)N1CCC(C)CC1)C(=O)c1ccccc1C2=O | 16.6% | ? | -5.2% | -26.2% | ?
CCOC(=O)c1cc2c(=O)n3ccccc3nc2n(Cc2ccco2)c1=NC(=O)c1cccnc1 | 12.4% | ? | -5.0% | ? | 56.2µM*
CCCn1cnnc1CNC(=O)C1CCC(=O)N(CCc2cccc(F)c2)C1 (centres undefined) | 44.2% | 5.5% | . | -7.6% | 80.2%
Cc1nn(-c2ccccc2)c(OC(=O)c2ccccc2F)c1S(=O)(=O)c1ccccc1 | -2.2% | ? | . | -32.5% | ?
Cc1ccc(N(Cc2ccc(C(=O)NCC3CCCO3)cc2)S(C)(=O)=O)cc1C (centres undefined) | 5.3% | -16.8% | 10.6% | -8.3% | 4.3%
Cc1nn(C(C)C(=O)NCCc2ccco2)c(=O)c2nn(-c3ccccc3)c(C)c12 (centres undefined) | 1.4% | -17.6% | . | 79.4µM* | 33.3%
N#CC1=C(S)N(c2ccc(F)cc2)C2(CCCCC2)NC1=O | 38.2% | ? | 6.5%[11.4 µM] | -10.6% | 35.5µM*
COc1ccc(-c2csc(NC(C)c3nc4cc(C(F)(F)F)ccc4n3CCOCCO)n2)cc1 (centres undefined) | 0.4% | . | . | ? | .
CCn1c(-c2nn(-c3ccc(C)cc3)ccc2=O)n[nH]c1=S | 30.0% | -38.0% | -6.2%[11.4 µM] | 7.94µM* | ?
CC(C(=O)Nc1ccccc1C(F)(F)F)n1nnc2sc3c(c2c1=O)CCCC3 (centres undefined) | -2.6% | -17.3% | . | -19.8% | 14.1µM*
O=S(=O)(NCc1ccccc1)c1ccc(NC(=S)NCc2ccco2)cc1 | -15.6% | ? | -19.8% | ? | 50.1µM*
Cc1cc(N2CCOCC2)nc2ccc(NC(=S)N3CCN(c4ccccc4)CC3)cc12 | 19.6% | . | . | -22.0% | ?
Cc1c(C=O)c(Cl)n(C)c(=O)c1C#N | 11.7% | 56.2µM* | -26.7% | 79.4µM* | 39.8µM*
FC(F)(F)c1ccccc1-c1ccc2ncnc(NCCN3CCOCC3)c2c1 | . | . | . | . | -41.8%[0.501 µM]

Screening data from PubChem.
